# Reference: PubChem BioAssay AID2315 (National Center for Advancing Translational Sciences (NCATS), 2010)
# The campaign covered roughly 290,000 compounds. About 27,000 (9.3%) were called active. Many of the other results were omitted from the sample, so actives are more common in it than they were. A number with no mark means an inactive call. Cut-off read from the data, not from the text of the source: active = inhibition mostly above about 28% (no sharp cut-off); inactive = mostly below about 43%.
# Experiment: A qHTS for Small Molecule Inhibitors of Shiga Toxin; note: 0% is about no effect
# Settings: Vero cells, Shiga toxin protein synthesis inhibition reporter; at 38.7 µM, active compounds read high
row,SMILES,inhibition
1,COc1ccc(S(=O)(=O)N2CCOC2CNC(=O)C(=O)NCc2ccc(F)cc2)cc1 (stereo unspecified),-3.23%
2,CSc1c(SCc2ccccc2)cnn(Cc2ccccc2)c1=O,10.6%
3,Cc1cnc(NC(=O)c2ccccn2)s1,11.7%
4,COc1ccc(NC(=O)CSc2nc(C)cs2)cc1,66.4% (active)
5,COc1ccc(/C=C2\SC(=N)N(c3ccc(F)cc3)C2=O)cc1,-5.41%
6,COc1cc(Cl)ccc1OCc1cc(C(=O)N(C)CCc2c(C)n[nH]c2C)no1,18.3%
7,C/C(=N\NC(=O)c1nc(C)cc(C)n1)c1ccccc1,86.5% (active)
8,O=C(CNC(=O)c1ccco1)OCC(=O)c1ccccc1,46.8%
9,CC(C)(C)c1cc(C(=O)NCc2cccnc2)ccn1,-3.32%
10,O=C(Cc1ccc(Cl)cc1)NC1CCS(=O)(=O)C1 (stereo unspecified),1.56%
11,COc1ccccc1NC(=O)c1ccc2nc(N3C(=O)CCC3=O)sc2c1,36%
12,COc1ccc(C)cc1NC(=O)c1ccc(-c2ccc(C(C)=O)cc2)o1,-2.76%
13,COCCCn1c(CCC(=O)O)ccc1-c1ccc(F)cc1,13%
14,CC(CC(=O)N1CCN(c2ccccc2)CC1)S(=O)(=O)c1ccc2c(c1)NC(=O)CS2 (stereo unspecified),1.51%
15,O=C(CC1CCCCC1)NCc1ccco1,-2.21%
16,O=C(Nc1ccccc1Cl)NC1(C(=O)N2CCOCC2)CCCCC1,3.21%
17,CN(CC(=O)Nc1ccc(N2CCOCC2)cc1)CC(=O)Nc1ccccc1[N+](=O)[O-],-10.3%
18,N#C[C@]1(S(=O)(=O)c2ccccc2)C[C@@H]2ON=C(c3cccc(Br)c3)[C@@H]2C1,-6.42%
19,Cc1nc(COc2cc3oc(=O)cc(C)c3cc2Cl)cs1,2.94%
20,COc1ccc(S(=O)(=O)NCCOc2ccccc2)cc1F,21%
21,COC(=O)c1ccc(C(=O)OC)c(NC(=S)N2CCN(c3ccc(F)cc3)CC2)c1,-8.17%
22,COCCOC(=O)c1[nH]c2c(c1C)C(=O)CC(c1ccc(OC)cc1)C2 (stereo unspecified),13.2%
23,COc1cc(C(=O)OC2CCOC2=O)c([N+](=O)[O-])cc1OC (stereo unspecified),-8.09%
24,Cc1ccc(CNC(=O)C2(C(F)(F)F)C/C(=C\CCO)CCCO2)o1 (stereo unspecified),-7.08%
25,COC(=O)c1ccc(NC(=O)c2cc(Cl)ccc2OC)cc1,1.91%
26,COc1ccc(C(C(=O)NCC2CCCO2)N(C(=O)Cn2nnc3ccccc32)c2ccc(NC(C)=O)cc2)cc1OC (stereo unspecified),-9.93%

row,SMILES,inhibition
1,CN(C)c1ccc(C(CNC(=O)c2ccc(F)cc2)c2c[nH]c3ccccc23)cc1 (stereo unspecified),5.91%
2,CCNC(=O)N1CCCC(C(=O)c2ccc(-c3ccccc3)cc2)C1 (stereo unspecified),36.1% (active)
3,CCn1c(Cc2cccs2)nnc1SCC(=O)c1ccc(C)cc1,41.4% (active)
4,CC(=O)N1c2ccc(S(=O)(=O)N3CCC(C(=O)NC4CCCC(C)C4C)CC3)cc2CC1C (stereo unspecified),-3.25%
5,COc1ccccc1NC(=O)C1=C(C)NC(=O)NC1c1ccc(C)s1 (stereo unspecified),1.28%
6,COc1ccc(OCc2cc(C(=O)NCC3(C)COC3)no2)c(Cl)c1,75.4% (active)
7,O=C(COc1ccc(-n2cnnn2)cc1)Nc1ccccc1Cl,-8.42%
8,COc1ccccc1Nc1cc(C(=O)NCCCN(C)C2CCCCC2)c2ccccc2n1,-10.8%
9,O=C(N/N=C/c1cccc(OC(=O)c2ccc([N+](=O)[O-])cc2)c1)c1cccnc1,-3.03%
10,CC(C)c1nc(CNC(=O)CC2C(=O)NCCN2Cc2cccc(F)c2F)cs1 (stereo unspecified),-5.01%
11,O=C(Cn1cnc2c(cnn2-c2ccc(F)cc2)c1=O)NCCc1ccccc1,-0.429%
12,COc1cccc(-c2coc3cc4oc(=O)c(CC(=O)O)c(C)c4cc23)c1,5.32%
13,Nc1nonc1C(=O)NCCc1ccccc1,66.7% (active)
14,COc1ccc(C2=NN(c3ccccc3)C(c3cccs3)C2)cc1 (stereo unspecified),3.11%
15,CCC(=O)OCCNc1nc(-c2ccccc2)nc2ccccc12,-14.7%
16,COc1cccc(NC(=O)Cn2c3ccc(F)cc3c3nc4n(c(=O)c32)CCS4)c1,-1.58%
17,COc1cc(S(=O)(=O)N2CCN=C2c2ccccc2)ccc1Cl,-4.87%
18,Cc1ccc(OC(=O)c2c(C)nn(-c3ccccc3)c2C)cc1,66.5% (active)
19,Cc1ccc(-c2noc(CSc3nnc(-c4ccncc4)n3-c3ccc(F)cc3)n2)cc1,-6.83%
20,COc1cc(OC)c(C(=O)Nc2ccc(N(C)C)cc2)cc1OC,77.9% (active)
21,COc1ccc(NC(=O)c2cccc(Cl)c2)c[n+]1[O-],-4.4%
22,CCOc1ccc(-n2c(SCC(=O)Nc3cc(C(=O)O)ccc3Cl)nc3ccccc3c2=O)cc1,3.55%
23,Cc1c(Cl)cccc1NC(=O)[C@@]1(CC(=O)O)CC(/C=C/c2ccccc2)=NO1,4.14%
24,Cc1ccc2nc(-c3ccc(SCC(=O)Nc4cc(C)on4)nc3)[nH]c2c1,71.3% (active)
25,CCOC(=O)N1CCN(C(=O)CSc2ccc(Cl)cc2)CC1,93.2% (active)
26,COc1ccc(C=Nc2cccc3ncccc23)cc1,-17.4%

row,SMILES,inhibition
1,COc1ccc(NC(=O)CS(=O)(=O)c2ccccc2)cc1,28.2% (active)
2,CC1(C)NC(=O)N(CC(=O)Nc2cc(C(F)(F)F)cc(C(F)(F)F)c2)C1=O,10.9%
3,CCCCOc1ccc(-c2ncc(C(=O)OCC)c(N)n2)cc1,21.7%
4,CCN1CCN(c2ccc(S(=O)(=O)N3CCCCC3)cc2NC(=O)Cc2c(Cl)cccc2Cl)CC1,42.5% (active)
5,Oc1ccc(CNc2ccccc2O)cc1,120% (active)
6,C=CCn1c(-c2sc(-c3ccccc3)nc2C)n[nH]c1=S,24.9%
7,CC1(C)C2CCC1(CS(=O)(=O)NCCc1c[nH]c3ccccc13)C(=O)C2 (stereo unspecified),23.7%
8,CC(C)c1ccc(C(=O)OC2CCOC2=O)cc1 (stereo unspecified),-21.8%
9,O=C(CCn1c(SCC(=O)c2ccccc2)nc2ccccc2c1=O)NCc1ccc(F)cc1,-27.4%
10,COc1ccccc1N1CCN(S(=O)(=O)CCNC(=O)c2ccc(OC(C)C)cc2)CC1,-4.39%
11,Cc1ccc(-c2nc(COC(=O)c3c(C)noc3C)cs2)cc1,104% (active)
12,NS(=O)(=O)c1ccccc1NC(=O)c1c(O)c2ccccc2[nH]c1=O,86% (active)
13,O=C(Nc1ccc(NC(=O)c2ccccc2F)cc1)c1ccccc1F,-6.19%
14,CCN1CCN(c2ccc(NC(=O)c3cnccn3)cc2)CC1,48.5% (active)
15,Cc1cc(-n2nc(C)cc2C)n2nc(C)c(-c3ccccc3)c2n1,-5.33%
16,CCn1c(SCC(=O)NC2CC2)nnc1-c1ccccc1OC,-5.24%
17,CC(C)Cc1cc(C(=O)Nc2cc(Br)ccc2O)no1,85.5% (active)
18,COC(=O)c1ccccc1NC(=O)Cc1ccccc1OC,0.83%
19,Cc1ccc(C2CC(c3cccc(NS(C)(=O)=O)c3)=NN2S(C)(=O)=O)cc1 (stereo unspecified),77.9% (active)
20,Fc1cccc(Cl)c1COc1ccc(-c2nnco2)cc1,30.1%
21,COC(=O)c1c(C)[nH]c(C(=O)NCCc2ccc(S(N)(=O)=O)cc2)c1C,2.99%
22,CSc1ccc(S(=O)(=O)N2CCC(C(=O)NCCc3ccccc3)CC2)cc1,56.2%
23,NC(=O)c1c(NC(=O)c2ccccc2)sc2c1CCCC2,68.2% (active)
24,O=C(Cc1ccccc1)Nc1cccc(C(=O)N/N=C/c2ccco2)c1,23.9%
25,O=C(NCc1ccccc1)c1onc(CSc2nc3ccccc3[nH]2)c1C(=O)NCc1ccccc1,-3.72%
26,Cc1ccc(SCCC(=O)NCc2ccccn2)cc1,-6.02%

row,SMILES,inhibition
1,Cc1nn(Cc2ccccc2Cl)c(Cl)c1C(=O)OC(C(=O)NC(N)=O)C(C)C (stereo unspecified),8.84%
2,CC(NC(=O)c1ccc(N2CCNCC2)c([N+](=O)[O-])c1)C12CC3CC(CC(C3)C1)C2 (stereo unspecified),-0.798%
3,Cc1ccc(S(=O)(=O)NCCC(=O)Nc2cccc(S(N)(=O)=O)c2)cc1C,3.14%
4,CCN(CC)c1ccc(/C=N/Nc2nc(C)cc(=O)[nH]2)cc1,2.75%
5,COc1ccc2oc(=O)cc(-c3cc4ccccc4o3)c2c1,-7.01%
6,COc1ccccc1C1/C(=C(/O)c2ccc(C)cc2)C(=O)C(=O)N1Cc1ccco1 (stereo unspecified),-8.56%
7,N#C/C(=C1/CCCN1)c1ccccn1,-5.25%
8,COc1ccc(/C=N/n2nnnc2N)cc1OC,-3.85%
9,NS(=O)(=O)c1ccc(NC(=O)COC(=O)c2ccc(Cl)nc2)cc1,-4.23%
10,COc1ccc(CC(=O)N/N=C/c2cc([N+](=O)[O-])cc(Br)c2O)cc1,-3.43%
11,Cc1ccc(NS(=O)(=O)c2c(C)[nH]c(C)c2C(=O)N2CCCCC2)c(C)c1,-1.7%
12,CCOC(=O)c1ccccc1NC(=O)COC(=O)CCC(=O)N1CCOCC1,-9.24%
13,O=c1[nH]c2ccc(S(=O)(=O)N3CCCC3)cc2[nH]1,-12.3%
14,CCOC(=O)Cc1csc(SCC(=O)NC(C)C23CC4CC(CC(C4)C2)C3)n1 (stereo unspecified),3.03%
15,O=C(COC(=O)c1ccccc1)Nc1ccccc1Sc1ccccc1,-9.76%
16,CCN1CCN(CCNC(=O)c2ccc3c(c2)NC(=O)/C(=C\c2ccc(OC)c(OC)c2)S3)CC1,-8.25%
17,O=C(NNC(=O)C1C2CCC(C2)C1C(=O)O)c1ccc(Cl)cc1 (stereo unspecified),57.3% (active)
18,O=C(Cc1ccc(Cl)c(Cl)c1)Nc1ccc(SC(F)F)cc1,43% (active)
19,Cc1cc(NC(=O)CSCc2ccccc2C)no1,48.6%
20,COc1ccc(NC(=O)CCCC2CCCCC2)c(OC)c1,72.3% (active)
21,Cc1ccc(Nc2nc(-c3ccc(O)cc3O)cs2)nc1,67.2% (active)
22,Cc1cc(OCC(=O)Nc2c(C)n(C)n(-c3ccccc3)c2=O)ccc1[N+](=O)[O-],-12.8%
23,CCn1c(C)cc(=O)cc1-c1ccc(Cl)cc1,-5.82%
